# Screening data as filed in PubChem BioAssay.
# KCNQ2 enhance: potentiators of rat KCNQ2 potassium channel; CHO-K1 KCNQ2, FluxOR thallium flux fluorescence; hits give high values; B-score at 10 µM; O88943; 310,000 tested, 0.54% active;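 active = fluorescence ratio B-score at least 3 SD of library B-scores, with initial fluorescence B-score within 3 of them, cut at about 5.3 in these data; same plate scores as AID 2156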;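 also: B-score of peak minus minimum over baseline fluorescence ratio after K+ and Tl+ stimulus; positive B-score means potentiation of KCNQ2 with more thallium influx and brighter signal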
# Target sequence (O88943 whole entry, looked up): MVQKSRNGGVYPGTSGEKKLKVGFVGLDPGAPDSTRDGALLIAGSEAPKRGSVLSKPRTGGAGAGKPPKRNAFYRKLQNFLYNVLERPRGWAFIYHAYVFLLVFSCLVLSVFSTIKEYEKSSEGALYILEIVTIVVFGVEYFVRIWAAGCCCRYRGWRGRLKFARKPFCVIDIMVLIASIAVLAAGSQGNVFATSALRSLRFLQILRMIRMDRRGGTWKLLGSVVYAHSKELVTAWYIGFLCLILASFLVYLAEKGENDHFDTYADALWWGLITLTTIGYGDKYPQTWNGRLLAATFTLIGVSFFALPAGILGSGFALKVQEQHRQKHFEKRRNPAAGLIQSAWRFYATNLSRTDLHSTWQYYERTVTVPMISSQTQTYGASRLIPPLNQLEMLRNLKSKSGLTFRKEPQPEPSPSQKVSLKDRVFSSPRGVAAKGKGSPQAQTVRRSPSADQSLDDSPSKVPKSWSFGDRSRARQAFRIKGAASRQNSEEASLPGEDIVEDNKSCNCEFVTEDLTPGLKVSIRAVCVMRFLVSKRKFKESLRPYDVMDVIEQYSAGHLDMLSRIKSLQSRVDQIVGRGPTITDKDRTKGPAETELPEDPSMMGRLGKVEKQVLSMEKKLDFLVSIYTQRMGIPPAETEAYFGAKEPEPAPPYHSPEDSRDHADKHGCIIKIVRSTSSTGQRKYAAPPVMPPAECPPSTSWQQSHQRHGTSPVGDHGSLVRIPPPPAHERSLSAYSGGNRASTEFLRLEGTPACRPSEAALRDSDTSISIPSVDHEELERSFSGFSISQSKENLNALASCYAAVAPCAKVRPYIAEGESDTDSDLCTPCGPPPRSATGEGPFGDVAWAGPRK
# KCNQ2 inh: KCNQ2 (rat) channel inhibition; 310,000 tested, 1.1% active; CHO-K1 KCNQ2, FluxOR thallium flux, 20 min; hits give low values; B-score at 10 µM;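 active = fluorescence ratio B-score at most minus 3 library SDs, with starting brightness B-score within 2 library SDs, cut at about -5.5 in these data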
# * = called active by the depositor; i = inactive; . = no result given. Most compounds without a hit are left out; they make up all but 1.6% or so of the library.
SMILES,KCNQ2 enhance,KCNQ2 inh
CC(C)(C)C(=O)Cn1c(=N)n(Cc2ccccc2)c2ccccc21,-6.2,-6.2*
Nc1[nH]c2cc([N+](=O)[O-])ccc2c1-c1ccccn1,.,i
COc1ccc(CNC(=O)CN(Cc2ccccc2)C(=O)CCC(=O)Nc2nccs2)cc1,1.4,i
Cc1ccc(OCc2ccc(C(=O)NN)o2)cc1C,.,i
CC1(C)CC(c2nc(-c3ccc(Cl)cc3)cs2)CCS1 (centres undefined),-6.4,-6.4*
COC(=O)c1ccc([C@H](NC(=O)c2ccco2)[C@]2(C)C[C@H]2C2CCCCC2)cc1,-6,-6*
CC(OC(=O)c1ccccc1NCCO)C(=O)NCC(=O)Nc1ccc(F)c(F)c1F (centres undefined),.,i
O=C(Nc1cccnc1)c1cc(-c2ccccc2)on1,1.4,i
C=CCNC(=S)NNC(=O)c1ccc(C)c(Cl)c1,.,i
Cc1ccc(S(=O)(=O)N(C)c2ccccc2C(=O)Nc2c(F)cccc2F)cc1,-5.9,-5.9*
COc1cccc(C(=O)NN=C2CCCC2)c1,.,i
CCOC(=O)C1C(c2cccc(F)c2)NC(=S)NC1(O)C(F)(F)F (centres undefined),1.7,i
Cc1cccc(C)c1NC(=O)C1C2C=CC(C2)C1C(=O)O (centres undefined),0.57,i
Cc1ccccc1OCC(=O)Nc1ccccc1N1CCC(C)CC1,-6.2,-6.2*
Cc1ccc(NC(=O)N(Cc2cccnc2)Cc2ccco2)cc1C,.,i
Cc1oc(-c2ccccc2F)nc1CN1CCC(C(=O)NC2CCCCCCC2)CC1,.,i
O=C(NNC(=S)Nc1ccccc1)c1cc(-c2cccnc2)nc2ccccc12,-6.1,-6.1*
Cc1nc(SCC(=O)N2CCN(c3ccccc3)CC2)n[nH]1,.,i
CCS(=O)(=O)c1nc(S(=O)(=O)c2ccc(C)cc2)c(NCCCN(C)C)s1,0.6,i
Cc1cc(C)c(C(=O)NCC(=O)c2ccccc2)c(C)c1,0.72,i
CC(C)(C)NS(=O)(=O)c1cnc(Cl)c(Cl)c1,0.01,i
Cc1cc(C)cc(C(=O)NC(CC(N)=O)c2ccc(NCC3CC3)c([N+](=O)[O-])c2)c1 (centres undefined),.,i
O=[N+]([O-])c1cc([N+](=O)[O-])c(Oc2cccnc2Br)cc1NN1CCCCC1,.,i
CCN(C(=O)/C=C/c1ccc2c(c1)OCO2)c1ccccc1,-6,-6*
CC1CN(CCc2ccccc2)c2nc3c(c(=O)n(CC(N)=O)c(=O)n3C)n2C1 (centres undefined),.,i
SMILES,KCNQ2 enhance,KCNQ2 inh
CC(C)(C)OC(=O)NOCC(=O)N(Cc1ccccc1)CC(O)COc1ccccc1 (centres undefined),0.82,i
COc1cccc(/C=N/Nc2ncnc3scc(-c4ccccc4)c23)c1OC,-6,-6*
O=C(c1ccccc1)N1CCC(CC2CC(c3cccc(Br)c3)=NO2)(C(=O)NCC2CCCCC2)CC1 (centres undefined),.,i
COc1cc(C(=O)Nc2nc(-c3cccs3)cs2)cc(OC)c1OC,-7.1,-7.1*
Cc1[nH]n(-c2ccccc2)c(=O)c1N=Nc1ccccc1O,1.5,i
CCOC(=O)N1CCN(CCC(=O)c2ccc(Cl)cc2)CC1,-6.7,-6.7*
O=C1c2ccccc2C(Nc2ccc(Cl)cn2)N1Cc1ccccc1 (centres undefined),-6.5,-6.5*
Cc1cccc(C)c1NC(=O)CN(C)C(=O)c1ccccc1C(=O)N(C)Cc1ccccc1,-6.6,-6.6*
COc1ccc(C(=O)N2CCN(S(=O)(=O)c3ccc(F)cc3)CC2)cc1OC,.,i
COc1ccccc1C(=O)N/C(=C\c1cn(S(=O)(=O)N(C)C)c2ccccc12)C(=O)NCCCN1CCOCC1,3.3,i
Cc1cccc2c1NC(=O)C21OCC(CO)([N+](=O)[O-])CO1 (centres undefined),.,i
O=C(c1ccccc1)n1c(=O)c(F)cn(COCCBr)c1=O,.,i
CC(=O)Nc1ccc(S(=O)(=O)N(Cc2ccccc2)c2ccccn2)cc1,.,i
Cc1ccc(S(=O)(=O)N2CCC(=O)N(C(COCc3cccc(Cl)c3)Cc3ccccc3)CC2)cc1 (centres undefined),.,i
CCc1noc(C)c1C(=O)N1CCCC1,0.57,i
Cc1csc2c(=O)sc(NC(=O)c3cccs3)nc12,0.52,i
COc1ccc(S(=O)(=O)N(CC(=O)NCc2ccncc2)Cc2ccccc2)cc1,.,i
Cc1ccc(NC(=S)NC(=O)Cc2ccccc2)c(O)c1,1.5,i
CCOC(=O)c1ccccc1NC(=O)COC(=O)c1c(CC)noc1C,0.49,i
CCC(C)c1ccc(C(C)NC(=S)NCc2ccc(F)cc2)cc1 (centres undefined),5.2,i
COCCCNC(=O)c1ccccc1Oc1ccccc1,.,i
CCOC(=O)C1CCN(C(=O)CNC(=O)c2nn(-c3ccc(OC)cc3)c(=O)c3ccccc23)CC1,1.4,i
CN(CC(=O)Nc1cccc(F)c1)C(=O)c1cc([N+](=O)[O-])ccc1N1CCOCC1,0.29,i
COc1ccc(C(=O)N(CCc2ccccc2)Cc2ccccc2)c(OC)n1,-7.7,-7.7*
CCCN1CC(=O)N2Cc3[nH]c4ccccc4c3C[C@H]2C1=O,.,i
SMILES,KCNQ2 enhance,KCNQ2 inh
COc1ccc(S(=O)(=O)N(CC(N)=O)C2CCCCC2)cc1Cl,-5.7,-5.7*
O=c1[nH]c(-c2ccc(Cl)cc2)cs1,.,i
CCn1c(C)c(C)c2cc(C(=O)N3CCCC3)ccc21,0.37,i
O=C(N/N=C/c1cc(Br)cc(Br)c1O)c1ccncc1,2.1,i
Cc1ccc(N(CCCCN2C(=O)c3ccccc3C2=O)C(=O)c2ccc(Cl)s2)cc1,.,i
C=CCN(c1cccc(C(F)(F)F)c1)S(=O)(=O)c1cccc(C(=O)OCC(=O)Nc2ccccc2)c1,7.5*,i
COC(=O)Cc1ccc(N(Cc2ccccc2F)S(=O)(=O)c2ccc(Cl)cc2)cc1,-8.2,-8.2*
O=C(c1cccc(-c2nnc(-c3ccccc3)o2)c1)N1CCCCCC1,-5.8,-5.8*
O=C(Nn1cnnc1)c1cc(Br)ccc1Cl,0.28,i
COC(=O)c1ccc(N2CCCCC2)c(NC(=O)c2ccco2)c1,.,i
CCOC(=O)c1ccc(N2CCN(c3ccccc3F)CC2)c(NC(=O)Nc2ccccc2)c1,-6.3,-6.3*
O=C(C[n+]1cc(Br)cc2ccccc21)c1ccc(Cl)cc1,-7.5,-7.5*
CCN(CC)CCNc1ncnc2c1sc1nc(N3CCCC3)c3c(c12)CC(C)(C)OC3,5.8*,i
CCCCCc1c2c(cc(O)c1C(=O)O)OC(=O)c1c(cc(OC)cc1C(=O)CCCC)O2,-6.7,-6.7*
O=C(CSc1nc(-c2ccco2)cc(C(F)(F)F)n1)N1CCN(c2ccc(Cl)cc2)CC1,3,i
CCOC(=O)N1CCC(n2c(SCC(=O)N3CCCC3)nc3ccccc3c2=O)CC1,.,i
